Data on 48 compounds can be found in PubChem BioAssay AID720540 (National Center for Advancing Translational Sciences (NCATS), 2013).

The whole screen tested about 1,300 compounds, of which about 460 (35%) were called active. About 39% were inconclusive and are not listed. The list shows a part of the results. Values without a mark were called inactive. Calls follow the shape of the dose curve; as a rule, active = well fitted inhibition curve with a large enough effect; inconclusive = small, poorly fitted or top-dose-only effect; inactive = flat fitted curve, though single readings scatter.
Potency is read from the fitted curve at half-maximal effect.

The target of the test is Protein phosphatase EYA2 (Homo sapiens) (UniProt O00167). The test can be described thus: qHTS for Inhibitors of the Phosphatase Activity of Eya2: Confirmatory Assay for Cherry-picked Compounds. Also: nearly all actives have a fitted effect of over 65% in size.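 As to activity change, negative = inhibition: 0% = DMSO wells and -100% = EGTA control giving full inhibition.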 The note with it: purified EYA2 phosphatase activity, qHTS confirmation; series mostly up to 46.1 µM; activity change, negative = inhibition: at the top concentration. In a few lines: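 Eya2 (0.2 uM working solution) preincubated 10 min at room temperature with compound in pH 7.5 HEPES buffer with MgCl2, BSA, DTT. OMFP added (50 uM working solution), 10 min more; fluorescence 485/525 nm, normalized to EGTA and DMSO.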
Chain of Protein phosphatase EYA2 (Homo sapiens) (O00167 whole entry, looked up): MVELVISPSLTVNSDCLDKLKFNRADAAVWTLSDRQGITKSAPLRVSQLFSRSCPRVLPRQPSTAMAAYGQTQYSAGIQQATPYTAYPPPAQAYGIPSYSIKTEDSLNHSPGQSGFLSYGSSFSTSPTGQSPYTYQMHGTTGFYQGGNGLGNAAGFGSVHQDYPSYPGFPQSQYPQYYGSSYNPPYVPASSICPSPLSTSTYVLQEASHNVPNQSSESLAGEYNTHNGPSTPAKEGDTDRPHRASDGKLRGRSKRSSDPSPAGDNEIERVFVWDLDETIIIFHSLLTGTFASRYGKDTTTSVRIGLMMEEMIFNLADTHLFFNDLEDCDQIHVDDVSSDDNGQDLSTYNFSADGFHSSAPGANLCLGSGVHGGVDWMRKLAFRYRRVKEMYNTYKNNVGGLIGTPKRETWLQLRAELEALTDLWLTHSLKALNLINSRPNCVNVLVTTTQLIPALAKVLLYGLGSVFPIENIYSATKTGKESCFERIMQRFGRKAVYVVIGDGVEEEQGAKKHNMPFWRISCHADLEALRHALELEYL
Turning to `Cc1cc(C)n2nc(SCCOc3ccccc3F)nc2n1`, the Potency was 15.1 µM (active).

For `Cc1cc(C(=O)O)ccc1-n1c(C)cc(C=C2C(=O)c3ccccc3C2=O)c1C`, the “activity change, negative = inhibition” value is -8.67%. Turning to `CNC(=O)c1cc2c(cn1)[nH]c1ccccc12`, the “activity change, negative = inhibition” value is -20.3%. For the compound `CC(C)Nc1nnc(SCC(=O)Nc2ccc3c(c2)C(=O)c2ccccc2C3=O)s1`, the Potency is 6.75 µM (active). Regarding `CC1CCCN(c2ccc3nc4ccccc4c(=O)n3n2)C1` (stereo not drawn), the Potency was 13.5 µM (active).

Consider `O=C(O)C1=C[C@@H](c2csc3ccccc23)C[C@@H](OCc2ccc(CO)cc2)O1`, for which the “activity change, negative = inhibition” value is -18%. With `Nc1nccnc1C(=O)OCC(=O)Nc1ccc2[nH]c(=O)[nH]c2c1`, the Potency is 13.5 µM (active). As for `Cc1ccc(-c2csc(NC(=O)c3ccccc3F)c2C(=O)O)cc1`, the Potency was 7.57 µM (active). `COc1ccc(F)cc1-c1cc(NC=O)c2ncc(-c3cccc(C(F)(F)F)c3)n2c1`: the “activity change, negative = inhibition” value is -24.6%. With `CNc1ccc(/C=C2\C=Cc3ccccc32)cc1OC`, the Potency is 7.57 µM (active). For `COc1ccc(C(=O)/C=C/Nc2ccc(S(=O)(=O)Nc3nc(C)cc(C)n3)cc2)cc1OC`, the Potency is 13.5 µM (active).

For `CC(NC(=O)c1cc2c(s1)CS(=O)(=O)C2)c1ccccc1` (stereo not drawn), the “activity change, negative = inhibition” value is -5.13%. `c1ccc2c(c1)nc(Nc1ccc(N3CCCCC3)cc1)c1nncn12`: the Potency was 16.9 µM (active). With `Cc1cc(/C=C2\C(=N)N3N=C(CC(=O)N4CCOCC4)SC3=NC2=O)c(C)n1Cc1ccccc1`, the “activity change, negative = inhibition” value was -27.6%. On the same count and under the same terms, in the case of `COc1ccccc1-n1c(SCC(=O)Nc2cc(C)on2)nc2c(c1=O)SCC2` it was -20.4%.

For `CCOC(=O)NNc1nncc2ccccc12`, the “activity change, negative = inhibition” value was 3.63%.

In the case of `Cc1ccc(C(=O)ON=C2CCN(c3ccc([N+](=O)[O-])cc3)CC2)cc1`, the “activity change, negative = inhibition” value was -23.5%. On to `CC(=O)Oc1cccc2c1C(=O)C1CC=CC(OC(C)=O)C1C2=O` (stereo not drawn), for which the Potency was 15.1 µM (active). For `C[N+](C)(CCCCCI)c1ccc(/C=C/c2nc3ccccc3s2)cc1`, the Potency is 13.5 µM (active). Consider `CC(C)Cc1nc2oc3c(=O)[nH]cnc3c2c2c1CCC2`, for which the Potency was 19 µM (active). In the case of `O=c1[nH]c(=O)n(C2C[C@H](O)[C@@H](CO)O2)cc1C(F)(F)F` (stereo partly drawn), the “activity change, negative = inhibition” value was -6.54%. As to `COc1cccc(NC(=O)c2ccc3c(c2)CCN3S(C)(=O)=O)c1`, the “activity change, negative = inhibition” value is -14.2%.

On to `C/C(N)=C(/C#N)C(=O)CSc1nnc(Nc2cccc(C)c2)s1`, for which the “activity change, negative = inhibition” value is -14.6%.

With `COc1ccc(N)cc1-n1c(C)ccc1C`, the “activity change, negative = inhibition” value is -0.42%. The same measure, in the same setting: in the case of `O=c1cc2ncc(-n3cc([N+](=O)[O-])cn3)cn2[nH]1` it was -10.2%.

As to `COC(=O)c1ccc(NC(=O)c2ccc3c(c2)C(=O)N(Cc2cccnc2)C3=O)cc1`, the “activity change, negative = inhibition” value was -19.5%.

As to `O=c1cc2c(=O)oc3cc(O)c(O)oc3c2c(O)c1O`, the Potency was 1.2 µM (active). Same read-out and setting: in the case of `CN1N/C(=C\c2ccccc2)N=C2C(=O)N(C)C(=O)N=C21` it was 12 µM (active). For `CCCNC(=O)C1(C)CCN(Cc2cccc(OC(=O)c3ccccc3)c2)C1` (stereo not drawn), the “activity change, negative = inhibition” value is -16.6%. For the compound `Cc1c(CC(=O)N[C@@H](C)C(=O)O)c(=O)oc2cc3occ(-c4ccccc4)c3cc12`, the Potency is 8.49 µM (active). In the case of `Cc1c(C(=O)/C=C/N(C)C)nnn1-c1ccc(Cl)cc1Cl`, the “activity change, negative = inhibition” value is -1.95%. As to `Cc1nc([N+](=O)[O-])cn1CC(O)c1ccc2c(c1)OCO2` (stereo not drawn), the “activity change, negative = inhibition” value is -3.27%. Regarding `Cc1cc(C)c2c(/C=C/c3ccc(N(C)C)cc3)ccnc2c1`, the Potency was 9.53 µM (active). As for `Cc1cc(C)n2nc(C(=O)NC3CCCc4ccccc43)nc2n1` (stereo not drawn), the “activity change, negative = inhibition” value was -9.93%. Take `CN(C)c1ccc(NC(=O)CC(NCc2ccccn2)C(=O)O)cc1` (stereo not drawn): the Potency was 0.849 µM (active). For `COc1ccc(/C=N/N2CCN(Cc3ccc(C)cc3)CC2)cc1Br`, the Potency is 15.1 µM (active). Take `Oc1c(Cl)cc(CN2CCOCC2)c2cccnc12`: the Potency is 0.478 µM (active). `OC(COc1ccc2cc(Br)ccc2c1)Cn1ccnc1` (stereo not drawn): the “activity change, negative = inhibition” value was -19.8%. Regarding `CS(=O)(=O)c1ccc(-c2nnc(NC(=O)C3=COCCO3)o2)cc1`, the “activity change, negative = inhibition” value is -26%. Turning to `O=C(Nc1ccc(S(=O)(=O)Nc2cnc3ccccc3n2)cc1)c1ccc(Cl)c([N+](=O)[O-])c1`, the Potency is 16.9 µM (active). Regarding `CCOC(=O)c1ncccc1NC(=O)CC(=O)Nc1cccnc1C(=O)OCC`, the Potency was 3.79 µM (active). Turning to `CCC(=O)Nc1nc2c(OC)ccc(OC)c2s1`, the “activity change, negative = inhibition” value is -16.5%. On to `CCc1cc2c(=O)[nH]c(-c3ccccn3)nc2s1`, for which the Potency was 1.69 µM (active). `O=C(Cn1c(C(=O)N2CCc3ccccc3C2)cc2sccc21)c1ccccc1`: the “activity change, negative = inhibition” value is -25.1%. On the same count and under the same terms, in the case of `Cn1nnnc1SCC(=O)Nc1ccc2c(c1)OCO2` it was -11%.

Consider `CN(C)c1ccc(Sc2ccc3nc(N)nc(N)c3c2)cc1`, for which the Potency was 6.75 µM (active). Regarding `Cc1ccccc1-c1cnc(C(O)c2c(C)cccc2C)[nH]1` (stereo not drawn), the “activity change, negative = inhibition” value was -18.5%.

For `CCOC(=O)C(C)N1C(=O)S/C(=C\c2ccc(-c3ccccc3C(=O)O)o2)C1=O` (stereo not drawn), the Potency was 19 µM (active).
